A selection: hits, their analogues and other compounds. The true share with any hit is near 0.55%.
TSHR antagonist: Antagonists of the Thyroid Stimulating Hormone Receptor: HTS campaign; activity change, negative = inhibition, % at 11.5 µM; Thyrotropin receptor (Homo sapiens), P16473; AID 504810, 2011; TSHR-expressing cells, TSH-stimulated cAMP HTRF, 2 h; active compounds read low; hit rate 0.2% among 330,000;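 active = activity change below a set negative limit, meaning inhibition stronger than a set level, cut at about -70% in these data; inconclusive = activity change between two set negative limits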; note: % is set by controls: 0 for no effect and ±100 for the full control effect
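Cell-based HTRF cAMP assay; TSHR cells + compound, TSH EC80 (4nM final), 2 h, 37 deg C. Lysis with anti-cAMP cryptate and cAMP-d2, 30 min RT, read 665/620 nm.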
RGS4 inhibitor: Inhibitors of Regulator of G Protein Signaling (RGS) 4: qHTS; hit rate 0.039% among 390,000; Potency, µM (doses to about 114 µM), for inactives: top-dose activity change, negative = inhibition, hits mostly inhibitors; AID 504845, 2011; Transcreener GDP fluorescence polarization, RGS4-accelerated GTP hydrolysis; Regulator of G-protein signaling 4 (Homo sapiens), P49798; note: potency is the fitted concentration of half-maximal effect; % is set by controls: 0 for no effect and ±100 for the full control effect; nearly all actives have a fitted effect of over 75% in size
Target sequence (P49798 whole entry, looked up): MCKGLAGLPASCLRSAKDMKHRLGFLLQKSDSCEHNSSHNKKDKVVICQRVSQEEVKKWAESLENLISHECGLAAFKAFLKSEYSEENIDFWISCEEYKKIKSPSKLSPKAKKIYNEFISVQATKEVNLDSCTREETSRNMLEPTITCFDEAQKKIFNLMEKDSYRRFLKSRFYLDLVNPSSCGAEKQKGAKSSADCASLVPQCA
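MLSMR compounds (23 nl, pin-transferred) preincubated 10 min at room temperature with a 500nM (2x) first reagent, then RGS4 at 900nM (2x) plus Transcreener GDP mix added; fluorescence polarization (620/688 nm) read before and after 90 min at 30 °C.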
LDHA inh: qHTS assay for inhibitors of human lactate dehydrogenase | L-lactate dehydrogenase A chain (Homo sapiens), P00338 | purified LDHA, NADH/diaphorase-resazurin fluorescence; active compounds read low | activity change, % (values are at about 110 or 230 µM) | hit rate 0.15% among 480,000; in the data active = activity change below about -30%; inconclusive = mostly about -25% to -30%;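 note: plate controls were DMSO wells for no effect and wells without enzyme for full effect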
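LDH5 2 nM; NADH 0.06 mM, pyruvate 0.2 mM; 200 mM Tris pH 7.4, EDTA, Tween-20; 5 min RT. Detection: diaphorase 0.133 mg/mL + resazurin 37 µM, fluorescence ex540/em590 at 0 and 20 min; normalized to enzyme-free and DMSO wells.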
TCR act: Activators of T cell receptors: qHTS campaign. primary human leukocytes, anti-CD3, IL-2 HTRF, 48 h. 330,000 tested, under 10 active. Potency, µM (doses to about 9.22 µM), for the others: top-dose activation of IL-2 secretion, most hits filed as activators. AID 504894, 2011; note: % of control where 0% means no effect
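TCR engagement came from a-CD3 beads alone, with compounds added to primary human leukocytes for 48 hr. Secreted IL-2 bridged europium cryptate- and d2-labelled anti-IL-2 antibodies, giving FRET emission at 665nm after 320nm excitation.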
Akt phos inh: HTS Assay for Inhibitors of Akt Phophorylation: Primary Screen. Neuro2A IGF-stimulated pAkt S473 HTRF, 20 min; active compounds read low. activity change, % for hits at 50 µM. hit rate 0.32% among 360,000; in the data active = activity change below about -80%; inconclusive = mostly about -51% to -80%; note: % is set by controls: 0 for no effect and ±100 for the full control effect
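Neuro2A cells in DMEM with 0.5% FBS, overnight at 37 deg C, given compound at single 50 µM final, then IGF (6 nM final) for 20 min at 37 deg C. Lysed; phospho-Akt Ser473 by HTRF after 24 h, 665/615 ratio.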
Glioma ERSR ind: qHTS for Inducers of the Endoplasmic Reticulum Stress Response (ERSR) in Human Glioma: qHTS | AID 602332, 2012 | Potency, µM, without a hit: at the top dose activation, most hits filed as activators | U87-MG GRP78 promoter luciferase reporter, 16 h | hit rate 0.02% among 420,000; note: potency is the fitted concentration of half-maximal effect; series mostly up to about 76 µM; % of control where 0% means no effect; nearly all actives have a fitted effect of over 35% in size
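Stably transfected U87-MG glioma cells carrying a GRP78-based luciferase sensor; 16 h compound incubation. Luminescence end-point read 10 min after Bright-Glo addition at room temperature.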
* = called active by the depositor; i = inactive; ? = inconclusive; . = not tested or not shown; ! = not active in a repeat; [ ] = dose if it differs, or a comment. Unless noted, calls come from the whole dose curve; as a rule, active = well fitted curve in the direction sought with a large enough effect; inconclusive = small, poorly fitted or top-dose-only effect, or another doubt; inactive = no such curve, though single readings can be large; an effect the other way counts as inactive or inconclusive.

SMILES	TSHR antagonist	RGS4 inhibitor	LDHA inh	TCR act	Akt phos inh	Glioma ERSR ind
O=C(Nc1ccc2c(c1)CCC2)c1cc(S(=O)(=O)Nc2ccc(F)cc2)c(Cl)cc1Cl	-76*	2%	0	-2%[46.1 µM]	i	8%
COc1ccc(/C=C/C(=O)N2CCN(C)CC2)cc1OC	-122*	-4%	-1	.	i	-3%
COc1ccc(/C=N/n2cnnc2SCc2ccc(OC)cc2)cc1	-3	4%	-7	-3%	i	0%
CCOC(=O)/C(C#N)=C/c1ccc(OCC(=O)Nc2cc(C)ccc2C)c(OC)c1	0	2%	-6	6%	-82%*	0%
O=C(O)C(c1ccccc1)N1C(=O)/C(=C\c2ccc(-c3ccccc3Cl)o2)SC1=S (stereo not given)	16	?	-30*	-1%	i	2%
Cc1ccc(-n2c(Cl)c(Cl)nc(Cl)c2=O)cc1	-95*	-99%	-2	-1%[46.1 µM]	i	-14%
Cc1cccc(C(=O)C(Cl)C(=O)c2cccc(C)c2)c1	.	.	7	.	.	.
Cc1cccc(Cn2c(SCc3ccccc3)nc3c2c(=O)[nH]c(=O)n3C)c1	.	.	-10	.	.	.
CC(OC(=O)C1=CN2CCS(=O)(=O)N=C2C=C1)C(=O)Nc1ccccc1 (stereo not given)	.	.	-3	.	.	.
CC(=O)Nc1ccc(S(=O)(=O)N=S(C)C)cc1	-1	5%	-4	-6%	i	-3%
S=C(NCc1ccccc1Cl)Nc1cc(Cl)cc(Cl)c1	.	.	3	.	.	.
NC(=O)COc1cccc(C2CC(=O)Nc3nc(N4CCCCC4)sc32)c1 (stereo not given)	.	.	100	.	.	.
COc1ccc(-c2csc(NC(C)=O)n2)cc1OC	8	?	0	-4%	i	7%
CCOC(=O)c1cc(C)nc2c1c(=O)n(Cc1nc(-c3ccc(C(C)C)cc3)oc1C)c(=O)n2C	.	.	9	.	.	.
COc1ccccc1N1CCN(C2CCN(C(=O)c3cccc(F)c3)CC2)CC1	12	15%	-32*	2%[46.1 µM]	i	-3%
O=C1c2ccsc2SCCN1Cc1ccc(Cl)cc1	-17	20%	-1	-12%	-124%*	0%
OCC1OC(n2nnc3ccccc32)C(O)C(O)C1O (stereo not given)	3	18%	1	-2%	-92%*	-4%
CC(=O)N1c2c(cc(Br)cc2S(=O)(=O)NCC2COc3ccccc3O2)CC1C (stereo not given)	-24	-17%	-4	-4%	i	40µM*
COc1cccc(N2CCN(CC(=O)Nc3nc4c(s3)CC(C)CC4)CC2)c1 (stereo not given)	-6	-2%	6	.	-89%*	-4%
Cc1ccc(C(=O)/C=C/c2ccc(-c3ccccc3Cl)o2)cc1	.	.	7	.	.	.
Cc1ccc(NS(=O)(=O)c2ccc(C)c(C(=O)N3CCOCC3)c2)cc1	-35	-14%	-2	-1%	i	-4%
CCOC(=O)C1=C(C)N=C2SC(C(=O)OC)=CC(=O)N2C1c1ccc(F)cc1 (stereo not given)	-2	?	5	0%	-87%*	-2%
COc1cc2c(c(OC)c1)C(c1ccc(F)c(Br)c1)C1=C(CCCC1=O)N2 (stereo not given)	.	.	13	.	.	.
CCc1nnc(NC(=O)c2ccc(Cl)c(S(=O)(=O)N3CCc4ccccc43)c2)s1	-44	12%	-9	5%	i	-2%
CN(C)C(=S)c1ccc2ccccc2n1	0	19%	0	-6%	-120%*	-4%
SMILES	TSHR antagonist	RGS4 inhibitor	LDHA inh	TCR act	Akt phos inh	Glioma ERSR ind
Cc1ccc(CN(C(=O)c2cc(=O)c3cc(Cl)c(C)cc3o2)c2ccccn2)o1	.	.	2	.	.	.
Cc1cccn2c(=O)cc(CSc3ccccc3NC(=O)c3ccccc3Cl)nc12	.	.	-32*	.	.	.
COc1ccc(NC(=O)CN2CCN(Cc3ccccc3)CC2)cc1	-9	14%	-5	2%	i	-2%
CCCCNC(=O)OCCNC(=O)NC	-1	-21%	-7	1%	-83%*	0%
CC[n+]1ccc(/C=C/c2ccc(N(C)C)cc2)c2ccccc21	-71*	?	-1	47%	i	-11%
Cn1c(O)c(/C=C2\C=Nc3ccccc32)sc1=Nc1ccc(C(=O)O)cc1	-18	-20%	-35*	-11%	i	2%
COc1ccc(NC(=O)c2cc([N+](=O)[O-])ccc2O)cc1	-29	1%	-38*	1%	i	-13%
COc1ccc(-c2c3c(=O)n(C)c(=O)n(C)c3cn2-c2cccc(C)c2)cc1	.	.	3	.	.	.
O=c1c2cc(-c3ccccc3)sc2ncn1/N=C/c1ccco1	-23	-18%	-5	-1%	-106%*	2%
CCN1CCN(CCOc2ccccc2-c2ccccc2)CC1	-2	6%	-34*	-7%	i	-3%
C=C(C)COc1cc(C)cc2oc(=O)c(CC(=O)NCCc3ccc(S(N)(=O)=O)cc3)c(C)c12	.	.	7	.	.	.
COc1ccccc1-n1[nH]c(C)c(Cc2ccccc2Cl)c1=O	.	.	-44*	.	.	.
Cc1ccc(C(=O)CC2(O)C(=O)N(Cc3ccccc3)c3ccccc32)o1 (stereo not given)	-3	6%	2	21%	.	4%
CCCC1=C(C(=O)OCC)C(c2ccc(C)cc2)C(C#N)=C(N)O1 (stereo not given)	.	.	16	.	.	.
CCOC(=O)C1=C(N)Oc2c(oc(CO)cc2=O)C1c1c(F)cccc1Cl (stereo not given)	2	22%	-3	-8%	-109%*	-3%
Clc1ccc(C=Nc2ccc(Nc3ccccc3)cc2)c(Cl)c1	.	.	8	.	.	.
CCSc1ncnc2sc3c(c12)CCC3	-2	-10%	-5	-3%	i	-6%
Cc1cccc[n+]1CCCCCCCCCC[n+]1ccccc1C	8	-8%	0	-2%	i	-2%
CCOC(=O)N1CCN(S(=O)(=O)c2ccc(OCC)c(C)c2)CC1	-6	8%	1	17%	i	-5%
COc1cccc(N2CCN(C(c3ccccn3)c3nnnn3C(C)(C)C)CC2)c1 (stereo not given)	-9	4%	0	-7%[46.1 µM]	-105%*	-2%

Compound activity: PubChem, National Center for Advancing Translational Sciences (NCATS)
